Pf growth 96h: inhibits malaria parasite growth, 96 h; P. falciparum luciferase reporter growth, 96 h; 320,000 tested, 6.9% active; Potency, µM (highest dose often 28.7 µM), for the others: at the top dose activity change, negative = inhibition, hits mostly inhibitors; AID 504834
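Cell-based qHTS: luciferase-tagged P. falciparum in erythrocytes (2% hematocrit, 0.05% parasitemia final) incubated with compounds for 96 hours, 37 C, 5% CO2; luciferase detection reagent then added and luminescence measured.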
HCV inh: HCV inhibition | AID 651820 | 340,000 tested, 3.4% active | Potency, µM (titrated, usually from 41.8 µM), inactives show at the highest dose activity change, negative = inhibition, hits mostly inhibitors | Huh7.5.1 HCVcc-Cre infection, luciferase reporter, 44 h
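Infectious HCVcc-Cre (~0.5 moi) was added to cells just after compound, with cells seeded 4 h earlier at 1,000 per well. Luciferase activity after 44 h culture reported infection; substrate was incubated 15 min at room temperature before reading.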
AmpC inh detg: inhibitors of E. coli AmpC beta-lactamase with detergent; 370,000 tested, 0.041% active; Potency, µM (top dose mostly 114 µM), for the others: at the highest dose activity change, negative = inhibition, most hits filed as inhibitors; AmpC hydrolysis of nitrocefin, absorbance 480 nm, 0.01% Triton; P00811;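 also: 0% = no-compound wells and -100% = no-enzyme wells; nearly all actives have a fitted effect of over 25% in size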
Target sequence (P00811 whole entry, looked up): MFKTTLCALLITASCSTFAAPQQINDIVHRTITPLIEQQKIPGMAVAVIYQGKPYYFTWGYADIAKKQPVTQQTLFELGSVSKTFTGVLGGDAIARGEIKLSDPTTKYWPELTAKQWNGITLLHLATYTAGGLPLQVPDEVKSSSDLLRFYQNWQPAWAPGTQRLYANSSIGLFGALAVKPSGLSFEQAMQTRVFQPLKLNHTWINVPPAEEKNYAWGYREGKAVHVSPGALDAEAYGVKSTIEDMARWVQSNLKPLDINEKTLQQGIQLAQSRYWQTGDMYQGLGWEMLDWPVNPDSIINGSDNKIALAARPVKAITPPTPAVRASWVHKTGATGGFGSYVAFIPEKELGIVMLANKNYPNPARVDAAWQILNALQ
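20 mM phosphate pH 7.0 + 0.01% (detergent screen) or 0.0001% Triton X-100; 5.3 nM AmpC reagent; cpd preinc 15 min RT; nitrocefin (800 uM stock) to start; A480 q20 s × 4 min; Activity was normalised to no-enzyme and no-compound control wells.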
AmpC no deterg: blocks E. coli AmpC beta-lactamase in detergent-free assay; AID 485341; Potency, µM (top dose mostly 57.1 µM), for the others: top-dose activity change, negative = inhibition, usual class: inhibitors; 330,000 tested, 0.52% active; P00811; AmpC nitrocefin hydrolysis, absorbance 480 nm, 0.0001% Triton;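 also: plate controls were no compound for no effect and no enzyme for full effect; nearly all actives have a fitted effect of over 20% in size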
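AmpC (5.3 nM in the dispensed reagent) in 20 mM phosphate pH 7.0 with 0.01% (detergent screen) or 0.0001% Triton X-100 was preincubated with compounds for 15 min at room temperature. Nitrocefin was then added from an 800 uM solution, and hydrolysis was followed at 480 nm.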
AMA1 RON2 block: AMA1-RON2 (P. falciparum) interaction inhibition | AlphaScreen AMA1-biotinylated RON2 peptide binding | Potency, µM (series often up to 58.2 µM), for inactives: at the highest dose activity change, negative = inhibition, actives largely listed as inhibitors | 360,000 tested, 0.2% active;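 also: 0% = vehicle wells and -100% = peptide control; nearly all actives have a fitted effect of over 45% in size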
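AMA1 (3D7) with his tag at 25 nM final met compounds first, then biotinylated RON2 peptide at 25 nM; detection used donor plus acceptor beads, 10 µg/mL apiece, read by AlphaScreen after 30 min at room temperature.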
Pf growth 48h: inhibits P. falciparum growth in the first generation, 48 h. 310,000 tested, 5.9% active. P. falciparum luciferase growth in erythrocytes, 48 h. Potency, µM (series often up to 28.7 µM), for inactives: at the highest dose activity change, negative = inhibition, hits mostly inhibitors
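Luciferase-expressing P. falciparum in infected erythrocytes (2% hematocrit, 0.1% parasitemia final) in RPMI 1640/0.5% Albumax were exposed to compound for 48 hours at 37 C, 5% CO2; growth read as luminescence.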
* hit, by the source's call; [ ] = remark or other dose. Compounds with a hit are over-represented: about 11% of the library has one in this group of screens. Calls follow the shape of the dose curve; as a rule, active = well fitted curve in the direction sought with a large enough effect; inconclusive = small, poorly fitted or top-dose-only effect, or another doubt; inactive = no such curve, though single readings can be large; an effect the other way counts as inactive or inconclusive. Unless noted, % is scaled to controls: 0 for no effect and ±100 for the full control effect; potency is read from the fitted curve at half-maximal effect.

How did Cc1ccccc1CSc1ncc(CO)n1Cc1ccc(F)cc1 do in these assays?
AmpC inh detg: 8%

Results for COc1ccccc1NS(=O)(=O)c1cc(NC(=O)c2sccc2C)ccc1N1CCCC1 ?
Pf growth 96h: inconclusive; HCV inh: 18%; AmpC inh detg: 1%; AmpC no deterg: -41%; AMA1 RON2 block: -1%; Pf growth 48h: inconclusive

Results for COc1ccc(CNc2ccc3c(c2)CCC3)cc1Br ?
Pf growth 96h: 7.4µM*; HCV inh: -3%; AmpC inh detg: 2%; AmpC no deterg: -17%; AMA1 RON2 block: -15%; Pf growth 48h: 56%

Results for C=CSc1sc(Cl)c(N2CCOCC2)c1[N+](=O)[O-] ?
Pf growth 96h: 25%; HCV inh: 9%; AmpC inh detg: 4%; AmpC no deterg: -15%; AMA1 RON2 block: inconclusive; Pf growth 48h: 8.3µM*

Results for CC(=O)c1ccc(NC(=O)C2CCCN(S(=O)(=O)c3c(C)[nH]c(=O)[nH]c3=O)C2)cc1 (stereo unspecified) ?
Pf growth 96h: 4.1µM*; HCV inh: 27%; AmpC inh detg: inconclusive; AmpC no deterg: -4%; AMA1 RON2 block: 2%; Pf growth 48h: 157%

Results for COCC(=O)N1CCC(Oc2ccc(C(=O)NCCCC3CCCC3)cc2)CC1 ?
Pf growth 96h: 7.4µM*; HCV inh: inconclusive; AmpC inh detg: 5%; AmpC no deterg: 187%; AMA1 RON2 block: -3%; Pf growth 48h: -1%

Results for CN(C)c1ccc(CNS(=O)(=O)c2ccc(-c3cc(C(F)(F)F)on3)s2)cc1 ?
AmpC inh detg: 4%

How did CC(=O)COc1ccc2c3c(c(=O)oc2c1C)CCCCC3 do in these assays?
Pf growth 96h: inconclusive; HCV inh: 11µM*; AmpC inh detg: -3%; AmpC no deterg: -14%; AMA1 RON2 block: 15%; Pf growth 48h: 109%

Results for CN(C)c1ccc(/C=C2\SC(=O)N(CC(O)Cn3c4ccccc4c4ccccc43)C2=O)cc1 (stereo unspecified) ?
Pf growth 96h: -2%; HCV inh: 3%; AmpC inh detg: -2%; AmpC no deterg: -26%; AMA1 RON2 block: -5%; Pf growth 48h: inconclusive

What do the screens show for `COc1ccc(OC)c(S(=O)(=O)NCc2ccc3c(c2)CCN3C(=O)c2cccc(C)c2)c1`?
AmpC inh detg: -2%

How did CCC(=O)Nc1nnc(CSCc2ccccc2)s1 do in these assays?
Pf growth 96h: 11%; HCV inh: -1%; AmpC inh detg: -7%; AmpC no deterg: -3%; AMA1 RON2 block: 16%; Pf growth 48h: -2%

How did COc1ccccc1N1CCN(C(=O)C(=O)c2cn(CC(=O)N3CCCCCC3)c3ccccc23)CC1 do in these assays?
Pf growth 96h: 7.4µM*; HCV inh: 2%; AmpC inh detg: 1%; AmpC no deterg: 187%; AMA1 RON2 block: -2%; Pf growth 48h: 9.3µM*

What do the screens show for `O=c1c2cnn(-c3ccc(F)cc3)c2ncn1Cc1ccccc1Cl`?
AmpC inh detg: 16%

What do the screens show for `CC(=O)NNc1cccc(Cl)n1`?
Pf growth 96h: 0%; HCV inh: 6%; AmpC inh detg: 9%; AmpC no deterg: -23%; AMA1 RON2 block: 1%; Pf growth 48h: 16%

What do the screens show for `CCN(Cc1ccccc1)C(=O)CCS(=O)(=O)c1ccc2c(c1)n(C)c(=O)c(=O)n2C`?
Pf growth 96h: 3.7µM*; HCV inh: -5%; AmpC inh detg: -13%; AmpC no deterg: -21%; AMA1 RON2 block: 6%; Pf growth 48h: -28%

What do the screens show for `COc1ccc(COC(=O)c2cc([N+](=O)[O-])ccc2N2CCOCC2)cc1F`?
Pf growth 96h: inconclusive; HCV inh: 32µM*; AmpC inh detg: -12%; AmpC no deterg: 38%; AMA1 RON2 block: -32%; Pf growth 48h: inconclusive

How did COc1ccc(-n2c(=O)c3c4c(sc3n(Cc3ccc(C(C)(C)C)cc3)c2=O)CCC4)c(OC)c1 do in these assays?
AmpC inh detg: -1%

How did COc1cc(OC)cc(C(=O)Nc2ccc(Cn3ccnc3)cc2)c1 do in these assays?
Pf growth 96h: 22%; HCV inh: 0%; AmpC inh detg: -4%; AmpC no deterg: -9%; AMA1 RON2 block: 5%; Pf growth 48h: inconclusive

Results for C1=C2C[N+]3(CCCC3)CC2Cc2ccc3ccccc3c21 (stereo unspecified) ?
Pf growth 96h: 0.74µM*; HCV inh: inconclusive; AmpC inh detg: -3%; AmpC no deterg: 12%; AMA1 RON2 block: -12%

What do the screens show for `C#CCOCCOCCOCCNc1nc(N2CCN(C(=O)CCCCCCCCCCNC(=O)[C@H](CO)n3cc(CCCSC)nn3)CC2)nc(N2CCN(C(=O)CCCCCCCCCCNC(=O)[C@@H]([C@H](C)O)n3cc(C)nn3)CC2)n1`?
Pf growth 96h: 0.093µM*; HCV inh: inconclusive; AmpC inh detg: -3%; AmpC no deterg: 247%; Pf growth 48h: 0.29µM*

What do the screens show for `Cc1cccc(NC(=O)CSc2nc3c(c(=O)[nH]2)CN(Cc2ccc4c(c2)OCO4)CC3)c1C`?
AmpC inh detg: 18%

What do the screens show for `c1ccc2c(N3CCOCC3)nc(-c3ccncc3)nc2c1`?
Pf growth 96h: -14%; HCV inh: inconclusive; AmpC inh detg: inconclusive; AmpC no deterg: -13%; AMA1 RON2 block: -2%; Pf growth 48h: 9.3µM*

What do the screens show for `COC(=O)c1cc(O)cc(OC)c1C(=O)c1c(O)cc(C)cc1O`?
Pf growth 96h: 5.2µM*; HCV inh: 3%; AmpC inh detg: 7%; AmpC no deterg: -34%; AMA1 RON2 block: -20%; Pf growth 48h: inconclusive

Results for CC1(C)C2CC[C@]1(C)[C@@H](O)C2 ?
Pf growth 96h: -23%; Pf growth 48h: -6%

What do the screens show for `COC(=O)c1ccc(C23CC4(C2)[C@H](CN(Cc2ccc(C(F)(F)F)cc2)[C@@H]4c2ccccc2)C3c2ccc(C(F)(F)F)cc2)cc1` (stereo partly specified)?
Pf growth 96h: 10µM*; AmpC inh detg: 3%; AmpC no deterg: -8%; Pf growth 48h: inconclusive

Results for CCN(CC)S(=O)(=O)c1ccc2c(c1)N(CC(=O)Nc1c(C)cc(C)cc1C)C(=O)CS2 ?
AmpC inh detg: 0%

Results for COC(=O)C1C(=O)C2=C(CC1C)NC(C)=C(C(=O)OC(C)C)C2c1ccc(C)o1 (stereo unspecified) ?
HCV inh: 19%; AmpC inh detg: 2%; AmpC no deterg: 22%; AMA1 RON2 block: -7%; Pf growth 48h: inconclusive

Results for Cc1ccc(NC(=O)CS(=O)CC(=O)N(c2ccc(C)cc2)C(C)C(=O)NC2CCCCC2)cc1 (stereo unspecified) ?
Pf growth 96h: inconclusive; HCV inh: 21%; AmpC inh detg: -4%; AmpC no deterg: 110%; AMA1 RON2 block: 1%; Pf growth 48h: 13µM*

How did COC(=O)c1cc(S(=O)(=O)N2CCCCC2)ccc1N1CCOCC1 do in these assays?
Pf growth 96h: -12%; HCV inh: 0%; AmpC inh detg: inconclusive; AmpC no deterg: -3%; AMA1 RON2 block: 1%; Pf growth 48h: inconclusive

What do the screens show for `CC(=O)N1CCc2cc(Br)cc(S(=O)(=O)CCC(=O)Nc3ccc(C)cc3Cl)c21`?
AmpC inh detg: 5%

Screens deposited in PubChem BioAssay by National Center for Advancing Translational Sciences (NCATS).
